This passage reports growth results from PubChem BioAssay (NCI).

What all share (assay): NCI-60 one-dose screen, 48 h (100 = growth as untreated, 0 = no growth, -100 = all killed)
Conditions in all cases: 10 µM unless noted

For assay [1], the system named is SR leukemia.
The subject of assay [2] is RPMI-8226 leukemia.
The subject of assay [3] is OVCAR-8 ovarian.
In assay [4] the test system is OVCAR-5 ovarian.
Assay [5] relates to OVCAR-4 ovarian.
Assay [6] has as its system SK-OV-3 ovarian.
For assay [7], the system named is IGROV1 ovarian.
Assay [8] deals with OVCAR-3 ovarian.
For assay [9], the system named is HS 578T breast.
Assay [10] has as its system T-47D breast.
The test system of assay [11] is BT-549 breast.
Assay [12] has as its system MDA-MB-435 melanoma.
Assay [13] concerns SW-620 colon.
In assay [14] the test system is MCF7 breast.
The subject of assay [15] is HCC-2998 colon.
For assay [16], the system named is KM12 colon.
Assay [17] relates to MDA-MB-468 breast.
For assay [18], the system named is NCI/ADR-RES ovarian.
Assay [19] concerns HCT-116 colon.

About 83,000 compounds went through this panel and 20% of them were active in at least one assay; those are over-represented in the sample as a whole.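 Single-concentration screen, 48 h exposure, 96-well plates. Endpoint: percent growth. Below 10 = active.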 Values without a mark were called inactive. Active and inactive are the calls of the source.

As for `N/C(=N\c1nc2ccccc2s1)NC(=O)Nc1ccccc1Br`, the growth in [1] was 12.1%; in [2] it was -0.145% (active); in [3], -55.7% (active); in assay [4] it was -17% (active); in assay [5] it was -59.1% (active); in assay [6] it was -6.97% (active). Also, the growth was 11.5% in assay [7]; -72.3% (active) in assay [8]; -5.34% (active) in [9]; 45.3% in assay [10]; -7.4% (active) in [11]; -63.9% (active) in assay [12]. Moreover, the growth was 5.64% (active) in assay [13]; 8.24% (active) in [14]; -21% (active) in assay [15]; -48.2% (active) in assay [16]; -29.3% (active) in assay [17].

Consider `COc1ccc(/C=C/c2nc3ccccc3c(=O)n2CC(=O)Nc2ccc(OC)cc2)cc1`, for which the growth in [1] was 79.5%; in assay [2], 76.4%; in assay [3] it was 59.1%; in assay [4], 95.6%; in [5] it was 9.1% (active); in assay [6], 79.3%. Moreover, the growth in assay [7] is 94.2%; in assay [8], 62.5%; in [9] it was 56.2%; in assay [18], 75.7%; in assay [11] it was 72.5%; in [12], 96.4%. Further, the growth in assay [13] is 84.4%; in assay [19] it was 32.1%; in assay [15], 95.6%; in [16], 79.6%; in assay [17], 91.1%.

As to `COc1cccc(/C=C/c2nc3ccccc3c(=O)n2CC(=O)Nc2ccc(Cl)cc2)c1`, the growth in assay [1] is 79.7%; in [2], 88.3%; in [3], 48.8%; in assay [4], 73.5%; in [5] it was -11.4% (active); in assay [6], 76.8%. Besides, the growth is 77.3% in assay [7]; 35.5% in assay [8]; 32.8% in assay [9]; 69.3% in [18]; 86.8% in [11]; 95.4% in assay [12]. Besides, the growth in assay [13] was 68.1%; in assay [19] it was 38.4%; in [15], 91%; in [16], 77.8%; in assay [17], 108%.

As for `CC(=O)Nc1cccc(-c2nc3cc(-c4ccc(O)cc4)ccc3n2C)c1`, the growth is 59% in assay [1]; 28.4% in assay [2]; 22.2% in assay [3]; 93.6% in assay [4]; 20.9% in assay [5]; 77.5% in assay [6]. Also, the growth in assay [7] is 51.7%; in assay [8] it was 31.3%; in assay [9], 56.1%; in [10] it was 9.44% (active); in assay [11], -8.08% (active); in [12], 11.1%. The growth was 79.3% in assay [13]; 6.65% (active) in assay [14]; 45.7% in assay [19]; 88.2% in [15]; 37.5% in assay [16]; 7.83% (active) in assay [17].

Turning to `N#Cc1c(-c2cccc3ccccc23)cc(-c2cccc(OCC(=O)O)c2)[nH]c1=O`, the growth in [1] is 87.2%; in assay [2], 96.5%; in assay [3], 98.9%; in assay [4], 89.9%; in assay [5], 91.9%; in assay [6], 108%. Besides, the growth in assay [7] was 110%; in assay [8], 104%; in [18], 99%; in assay [10], 105%; in assay [11] it was 114%; in [12], 101%. For the same molecule, the growth in [14] was 96.1%; in assay [19] it was 103%; in assay [15], 110%; in assay [16], 103%; in [17], 98.7%.

As for `Cc1c(C(=O)NNC(=O)Nc2ccc(Cl)cc2)nnn1-c1ccc(Br)cc1`, the growth in [1] is 89.9%; in assay [2] it was 98.7%; in assay [3] it was 101%; in assay [4] it was 102%; in assay [5] it was 86.4%; in assay [6], 79.6%. Besides, the growth in assay [7] was 97.6%; in assay [8] it was 116%; in assay [18], 94.4%; in assay [10] it was 88.8%; in [11], 102%; in [12] it was 99.7%. The growth was 85% in [14]; 90.7% in assay [19]; 106% in [15]; 103% in [16]; 91% in [17].

Take `Cc1ncsc1-c1ccc(CNC(=O)[C@@H]2C[C@@H](O)CN2C(=O)[C@@H](NC(=O)C2(F)CC2)C(C)(C)C)c(OCCOCCOCCOCCOc2nc(Nc3cc(S(C)(=O)=O)ccc3N[C@@H](c3cccc4c3OC(F)(F)O4)c3ncccc3Cl)nc(N3CCNCC3)n2)c1`: the growth is 26.3% in [1]; 13.6% in assay [2]; 98.4% in assay [3]; 99% in [4]; 91.6% in assay [5]; 111% in [6]. In addition, the growth in assay [7] is 72.2%; in [8], 89.1%; in [18], 103%; in assay [10], 76.6%; in assay [11] it was -34.3% (active); in assay [12], 86.9%. For the same molecule, the growth in assay [14] was 5.45% (active); in [19], 69.5%; in assay [15], 71.2%; in assay [16], 71.2%; in [17], -19.8% (active).

For `CSc1ccc(NC(=O)c2ccc3nn(/C(C#N)=C/c4ccccn4)nc3c2)cc1`, the growth in assay [1] is -6.88% (active); in [2] it was -35.4% (active); in assay [3] it was -44.2% (active); in assay [4], -87.6% (active); in assay [5], -57.2% (active); in assay [6], -2.79% (active). The growth in assay [7] is -87.4% (active); in assay [8], -85% (active); in assay [18], -35.7% (active); in [10], -39.9% (active); in assay [11] it was -97.9% (active); in [12], -70.8% (active). Also, the growth in assay [14] was -78.6% (active); in assay [19], -73.9% (active); in assay [15] it was -100% (active); in assay [16], -68% (active); in [17], -94% (active).

In the case of `CC1=C(C(=O)c2ccccc2)C(c2cccc(Cl)c2Cl)n2c(nc3ccccc32)N1` (centres undefined), the growth was 39.2% in assay [1]; 86% in [2]; 26.3% in assay [3]; 60.3% in [4]; 65.2% in [5]; 33.7% in assay [6]. Also, the growth is 77.7% in assay [7]; 35.5% in [8]; 19.1% in [18]; 76.6% in assay [10]; 52.4% in assay [11]; 72.1% in [12]. In addition, the growth in assay [14] was 26.7%; in assay [19], 50.1%; in assay [15] it was 88%; in [16], 92%; in [17], -38.3% (active).
